# Screening results as filed in PubChem.
# ALDH1A1 inh = ALDH1A1 (human) enzyme inhibition | P00352 | Purified ALDH1A1, NADH fluorescence, propionaldehyde substrate | Potency, µM (highest dose often 75.3 µM), most hits filed as inhibitors | 220,000 tested, 7.3% active | AID 1030
# PNC assembly inh = inhibitors of perinucleolar compartment assembly. 140,000 tested, 3.1% active. PC3M PTB-GFP, PNC prevalence imaging, 16 h; stronger effect = lower value. activity change (PNC), negative = inhibition, % at 10 µM;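 active = readout at or below -70, meaning at least 70% loss of cells showing the perinucleolar compartment, a nuclear body marking cancer cells; inconclusive = readout between -30 and a set limit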
#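 Compounds are pinned in duplicate onto adhered PC3M cells stably expressing GFP-tagged PTB and incubated 16 h at 37 C. Cells are then fixed, nuclei stained with Hoechst, and PNC-positive cells counted.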
# HPGD inh = inhibitors of human 15-hydroxyprostaglandin dehydrogenase (HPGD). P15428. Potency, µM, usual class: inhibitors. AID 894. purified HPGD, NADH fluorescence kinetic, PGE2 substrate. 150,000 tested, 4.3% active
# Target sequence (P15428 whole entry, looked up): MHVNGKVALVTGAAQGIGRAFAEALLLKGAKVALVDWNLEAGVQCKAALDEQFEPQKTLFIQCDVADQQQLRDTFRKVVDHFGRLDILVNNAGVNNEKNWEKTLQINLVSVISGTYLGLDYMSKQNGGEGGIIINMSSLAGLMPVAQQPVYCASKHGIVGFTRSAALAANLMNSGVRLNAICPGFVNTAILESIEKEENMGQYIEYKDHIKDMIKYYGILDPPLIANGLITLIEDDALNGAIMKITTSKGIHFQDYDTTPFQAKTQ
#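 20 nM HPGD preincubated 15 min at room temperature with compound in 50 mM Tris-HCl pH 8, 0.01% Tween 20. Started with 1 mM NAD+ and 30 uM prostaglandin E2; NADH fluorescence (360/450 nm) read 5 times over 30-s intervals, last minus first.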
# Hits are given with their value; 0 = inactive; ? = inconclusive; - = not tested or not shown; [ ] = remark or other dose. The list is not random: actives were taken first. Their share in the collection is about 11%. Unless noted, calls come from the whole dose curve; as a rule, active = well fitted inhibition curve with a large enough effect (not every such curve was filed as active); inconclusive = small, poorly fitted or top-dose-only effect, or another doubt; inactive = no such curve, though single readings can be large or run the other way.
SMILES,ALDH1A1 inh,PNC assembly inh,HPGD inh
O=C(C1CCN(CCCc2ccccc2)CC1)N1CCCCC1,14µM,0,0
CCCCC(CC)C(=O)N1CCN(C(=O)c2ccco2)CC1 (stereo not drawn),25µM,-,-
CC(C)Cn1cnc2c(c1=O)c1nc3ccccc3nc1n2Cc1ccc2c(c1)OCO2,0.79µM,?,0
C(=N\N1CCN(c2ccccn2)CC1)/c1ccco1,17.8µM,-,-
C1CCN2CC3CC(CN4CCCC[C@@H]34)C2C1 (stereo partly drawn),0,-,0
COCCN1CN(S(=O)(=O)c2ccc(Cl)cc2)c2nc3ccccc3nc21,23.8µM,?,0
COc1ccc(C(=O)NCc2ccccc2OC)cc1,0,0,0
COc1ccc(C(=O)NCc2ccccc2OC)c(OC)c1,?,0,28µM
O=C(CC1(O)C(=O)Nc2cc(Cl)cc(Cl)c21)c1ccncc1 (stereo not drawn),12.6µM,0,0
CC(=O)Oc1c(C(=O)c2nnc(C)o2)c(=O)n(C)c2ccccc12,?,0,?
Cc1cc(N=Cc2c(O)ccc3ccccc23)no1,?,0,-
Cc1ccc2c(c1)CC[C@H]1CC(=O)CC[C@@]21C,?,-,0
Cc1ccc(N2C(=O)N(CC(=O)N3CCOCC3)C(=O)C2C)cc1 (stereo not drawn),0,-,-
Cc1ccc(/C=c2\sc3n(c2=O)CN(c2cccc(Br)c2)CN=3)o1,20µM,0,0
Cc1cc(C)nc(SCC(=O)OCC(=O)Nc2nc3ccccc3s2)n1,0,0,?
C=CCNC(=O)COC(=O)c1ccc(Sc2nncn2C)c([N+](=O)[O-])c1,0,-,-
CCC1CC2CC(NC(C)=O)C1C2 (stereo not drawn),0,0,0
CC1Cc2ccccc2N1C(=S)NC(=O)C1(C)CC1(Cl)Cl (stereo not drawn),0,-,-
Nc1ccc(Nc2nc(-c3ccncc3)cs2)cc1,22.4µM,0,0
CCC(=O)NC(c1ccco1)c1cc(Cl)c2cccnc2c1O (stereo not drawn),0,-,-
Cc1ccc(C(=O)CSc2nnc(CNc3ccc(C)cc3C)n2Cc2ccco2)cc1,22.4µM,0,0
Cc1ccc(NC(=O)COC(=O)c2sccc2C)cc1S(=O)(=O)N1CCOCC1,?,0,-
COc1cc(C(=S)N2CCOCC2)ccc1OS(=O)(=O)c1ccccc1[N+](=O)[O-],?,0,?
CC1(C)NC(=O)N(CC(O)COc2cc3ccccc3cc2C(=O)N2CCCCC2)C1=O (stereo not drawn),0,0,0
NCC(=O)Nc1ccccc1,0[13.5 µM],-,0
SMILES,ALDH1A1 inh,PNC assembly inh,HPGD inh
O=C(/C=C/c1cccc([N+](=O)[O-])c1)NCC1CCCO1 (stereo not drawn),14µM,0,6.3µM
Cc1nc2cc(C(=O)O)ccc2n1C1CCCCC1,0,-100,0
CNC(=S)NNC(=O)CSCc1c(Cl)cccc1Cl,0,-,-
N/C(=N\OC(=O)CC(c1ccccc1)c1ccccc1)c1cccnc1,0,-,-
O=C(Nc1ccc2c(c1)OCCO2)c1ccc(S(=O)(=O)N2CCCCC2)cc1,25µM,?,0
S=c1[nH]nc(-c2ccc3ncccc3c2)n1-c1ccc2c(c1)OCCO2,0,-,-
Fc1ccccc1NC(=S)NCCc1ccccc1,0,?,0
CN(Cc1ccccc1)C(=O)CN1CCN(C(c2ccccc2)c2ccccc2)CC1,0,-,-
COc1ccccc1NS(=O)(=O)c1cc(NC(=O)c2cccs2)ccc1N1CCCCC1,0,0,0
Cn1c(SCc2ccc(Cl)cc2)nnc1C1CC1,11.9µM,-,-
Cn1c(SCC(=O)NC2CC2)nnc1-c1cccc(NC(=O)c2ccccc2F)c1,0,0,0
O=C(N/N=C(\c1ccccc1)c1ccccn1)c1cccc([N+](=O)[O-])c1,18µM,-,-
Oc1ccc(Nc2nc(-c3ccc(O)cc3)cs2)cc1,22.4µM,0,?
Cc1nc2cc(S(=O)(=O)N3CCC(C(=O)O)CC3)ccc2n1C1CCCC1,0,0,0
O=C(O)[C@@H]1CCCN1,0[13.5 µM],-,0
CCOc1ccc(N2C(=O)/C(=C/c3ccco3)N(C)C2=S)cc1,?,0,0
O=C(NCc1n[nH]c(=S)n1Cc1ccccc1)c1ccccc1,0,-,-
CCCC[C@@H]1C[C@H]1C(NC(=O)Cc1ccccc1)c1ccc(-c2ccccc2)cc1 (stereo partly drawn),0,-,0
COc1cc2cc(C)c(SCC(=O)N3CCOCC3)nc2cc1OC,0,0,-
O=C(CNC(=S)N(Cc1ccccc1)Cc1cccnc1)NCc1ccccc1,17.8µM,-,-
CCN(CC)CCCN1C=C2C(=O)C(C)(OC(=O)C3CCCC3)C(=O)C=C2C=C1c1ccsc1 (stereo not drawn),0[13.5 µM],-,0
Brc1cccc(-c2cnc3n2CCCCC3)c1,0,0,?
CCCCNC(=O)Cc1cc(=O)[nH]c(=O)[nH]1,0,-,-
CCOc1ccc(S(=O)(=O)N/N=C(\C)Cc2ccc(OC)cc2)cc1,2.82µM,-,-
O=C(CNC(=O)c1ccc(S(=O)(=O)N2CCCCC2)cc1)N/N=C/c1ccco1,0,-,-
SMILES,ALDH1A1 inh,PNC assembly inh,HPGD inh
CCC(C(=O)Nc1cc(Cl)ccc1OC)c1ccccc1 (stereo not drawn),22.4µM,0,0
O=[N+]([O-])c1ccc2nc(CN3CCCCC3)[nH]c2c1,0,-,-
Nc1c(C(=O)C2CC2)sc2nc(-c3ccccc3)cc(C(F)(F)F)c12,?,0,28µM
Cn1c(N)c(C(=O)COC(=O)CCCc2c[nH]c3ccccc23)c(=O)n(C)c1=O,0,-80.3,0
Cc1ccccc1-n1nnnc1Sc1nnnn1-c1ccccc1,25.1µM,0,0
COC(=O)CC1C(=O)NCCN1C(=O)c1ccccc1 (stereo not drawn),0,0,0
COc1cccc2c1OC(=O)CC2c1ccccc1C (stereo not drawn),0,-,?
Cc1cccc(CN2CCN(CC(=O)NCCCN3CCCC3=O)C2=O)c1,0,-111,0
COc1cc(OC)cc(N(C(=O)c2ccco2)C(C(=O)NC2CCCC2)c2ccc(N(C)C)cc2)c1 (stereo not drawn),?,0,0
Cc1nc(-c2ccccc2)sc1-c1n[nH]c(=S)n1C,25µM,0,0
COc1ccc(-n2c(SCCC#N)nnc2-c2cc(Cl)ccc2OC)cc1Cl,0,0,20µM
CC1C(=O)OC2C(O)C34C5CC(C(C)(C)C)C36C(OC(=O)C6O)OC4(C(=O)O5)C12O (stereo not drawn),0,-,0
CC(=O)OCC1OC(C#CCC2CCCCC2)C=CC1OC(C)=O (stereo not drawn),4.47µM,-,-
CCOc1cccc(C(=O)Nc2ccc(N3CCN(S(C)(=O)=O)CC3)cc2)c1,0,0,0
CC(C)CN1CCC2(CC1)CCN(C(=O)c1cccn1C)CC2,0,-,0
O=C(NCC1COc2ccccc2O1)C1CCN(S(=O)(=O)c2cccc3nsnc23)CC1 (stereo not drawn),0,-85,0
C=CCNc1nc(Cl)nc(Nc2ccc(OCC)cc2)n1,0,0,0
COc1ccccc1CNC(=O)COC(=O)CCC(=O)c1cccs1,0,-,-
O=C(CN1CCN(S(=O)(=O)c2ccc(Br)cc2)CC1)N/N=C/c1ccc(Br)s1,0,-,-
CC(=O)Nc1sc(C)c(C)c1C(=O)Nc1ccc(C)cc1,0,0,0
CN(C)c1ccc(C(=O)OCC(=O)c2cccs2)cc1,0,-113.4,0
COc1ccc(OC)c(NC(=O)CN2C(=O)C3(OCCCO3)c3ccccc32)c1,?,0,0
CCn1c(CCNC(=O)c2ccc(Cl)cc2Cl)n[nH]c1=S,0,0,0
CCCn1c(=O)n(C)c(=O)c2c(SCC(=O)NCc3ccco3)nc(C3CC3)nc21,?,0,0
O=C(Nc1ccc2c(c1)OCCO2)NC1CCCCC1,0,?,0
CC(=O)N1CC=CC1(CC(C)C)C(=O)O (stereo not drawn),0,-,0
